Measured values taken from PubChem BioAssay AID588350 (The Scripps Research Institute Molecular Screening Center, 2011).
Out of some 1,900 compounds screened, about 1,200 (63%) were called active. The set was probably picked from earlier hits. Only a sample is shown. A number with no mark means an inactive call.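 The calls were made as follows: active = mean activation above the mean of solvent-only control wells plus 3 SD (cut at about 22% in these data); inactive = the rest.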

Experiment: frataxin GAA30 reporter activation – cell-based, luminescence, HEK293, lucGAA30, triplicate, counter-screen for GAA850 frataxin promoter activator project, confirmation (AID 588350);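 also: counterscreen of GAA850 promoter hits where activity marks nonselective or luminescence artifacts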
Details: HEK293 lucGAA30 FXN promoter luciferase, 24 h; at 6 µM; hits give high values; DMSO = 0%, 5 µM ipriflavone = 100%

Compound	activation
CC1CCc2sc3nc(N4CCN(CCO)CC4)n4ncnc4c3c2C1 (stereo not drawn)	61.1% (active)
CCCNC(=O)c1c(Cl)cnn1-c1ccc(C)cc1	108% (active)
Cc1nnc(Sc2nc3c(c(=O)[nH]c(=O)n3C)n2Cc2ccccc2)s1	12.3%
N#CCSc1nc2ccccc2c(=O)n1-c1ccccc1	16.1%
COc1ccc(-c2nnc(SCC(=O)c3cccs3)o2)c(OC)c1	88.6% (active)
CCOc1ccc(N2C(=O)CC(N(CCc3ccc(OC)c(OC)c3)C(=S)Nc3ccccc3)C2=O)cc1 (stereo not drawn)	-9.82%
O=C1[C@H]2[C@@H](c3ccc(Cl)cc3)N3C(=O)N(c4cccc(F)c4)C(=O)[C@@]3(Cc3ccccc3)[C@H]2C(=O)N1C1CCCCC1	16.9%
Cc1c(-c2ccccc2)nc(N)c(C#N)c1-c1cccs1	23.3% (active)
Oc1ccccc1-c1cc(-c2ccc(Cl)cc2)n[nH]1	124% (active)
CCC1(CC)Cc2ccccc2-c2nc(CCl)[nH]c(=O)c21	-4.18%
O=C(N/N=C/C=C/c1ccco1)c1cccs1	82.6% (active)
COc1cccc(Nc2nc(N)c([N+](=O)[O-])c(NCc3ccco3)n2)c1	42% (active)
COc1ccc(C2Nc3ccccc3C(=O)N2c2ccc(Cl)cc2)cc1Cn1cc([N+](=O)[O-])cn1 (stereo not drawn)	92.3% (active)
N#Cc1c(N)nc2c3c(sc(=N)c2c1N)NC(=O)CC3c1ccccc1Cl (stereo not drawn)	25.4% (active)
COc1ccc(Cl)cc1NC(=O)CN(C)C(=O)CCCc1c[nH]c2ccccc12	16.9%
COc1ccccc1N1CCN(C(=O)c2cc(-c3ccc(Br)cc3)on2)CC1	-9.05%
CCN(C[C@H]1N[C@@](CC)(C(=O)OC)[C@H]2C(=O)N(Cc3ccccc3)C(=O)[C@@H]12)S(=O)(=O)c1ccc(C(F)(F)F)cc1	22.6% (active)
CC[C@]1(C(=O)OC)[C@H]2C(=O)N(Cc3ccccc3)C(=O)[C@H]2[C@H]2CN=C(SCc3ccccc3)N21	15.5%
O=C(NCc1ccco1)c1ccc(Cn2c(=O)c3sccc3n(Cc3ccc(F)cc3)c2=O)cc1	24.6% (active)

Compound	activation
O=C(NCCCn1ccnc1)c1cc(-c2ccccc2)on1	204% (active)
Cc1cc(OCc2cc(C(=O)NCc3cc(C(C)C)no3)no2)cc(C)c1Cl	110% (active)
Cc1ccccc1Nc1c([N+](=O)[O-])ccc2nonc12	29.2% (active)
Nc1ccc(C(=O)Nc2ccccc2N)cc1	54.8% (active)
CC(C)c1cc(C(=O)N/N=C/C(Br)=C/c2ccccc2)n[nH]1	-1.66%
Cn1c(=O)n(C)c2cc(S(=O)(=O)N3CCCc4ccccc43)ccc21	1.6%
COC(=O)[C@@]1(C)[C@H]2C(=O)N(Cc3ccccc3)C(=O)[C@H]2[C@H]2CN=C(SCC3CC3)N21	29.2% (active)
N#CC1=C(SCc2ccc(C#N)cc2)N=C(N)C(c2nc(-c3ccccc3)cs2)C12CCCCC2 (stereo not drawn)	2.61%
COc1ccc2[nH]c(=O)c(CN(Cc3nnnn3CCc3ccccc3)CC3CCCO3)cc2c1 (stereo not drawn)	-9.61%
O=C(NC1CCCC1)c1cc(-c2ccccc2)on1	161% (active)
CCCCc1ccc(NC(=S)N2CCCC(CO)C2)cc1 (stereo not drawn)	102% (active)
Cc1ccc(-c2nc3ccccc3[nH]c2=O)cc1	101% (active)
CN(C(=O)c1cc2c(=O)n3ccccc3nc2s1)C1CCCCC1	116% (active)
CC(C)c1ccc(NS(=O)(=O)c2cn(C)c(=O)n(C)c2=O)cc1	13.1%
CCCCn1c(SCC(=O)NCCc2ccc(OC)c(OC)c2)nc2c1c(=O)n(C)c(=O)n2C	26.9% (active)
Cc1nc(-c2ccc(F)cc2)c(CC(=O)Nc2cc(S(=O)(=O)N3CCCCC3)ccc2C)s1	16.7%
CCOC(=O)c1cc2cc(C)ccc2[nH]1	74.2% (active)
COC(=O)c1ccc(CSc2nc3ccccc3c(=O)n2-c2cccc(OC)c2)o1	19.9%
CNc1nc(Nc2ccc(C)c(Cl)c2)nc(N)c1[N+](=O)[O-]	159% (active)
